From PubChem
The list is not random: actives were taken first. Their share in the collection is about 7.8%.
VACV Venus inh = inhibitors of vaccinia virus (Venus reporter); Vaccinia virus Venus reporter expression, fluorescence; 0.46% of 330,000 active; Potency, µM (top dose mostly 36.5 µM), usual class: inhibitors; calls by dose curve; tested in A549 cells; note: nearly all actives have a fitted effect of over 30% in size
HCMV antiviral = blocks human cytomegalovirus replication. HFF cells, HCMV-luciferase reporter, 72 h; stronger effect = lower value. 4.5% of 410,000 active. AID 1259415. activity change, negative = inhibition, % at 57.5 µM; in the data active = activity change below about -60%; inconclusive = no clear call, values can overlap the other calls; inactive = above about -39%
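HFF cells seeded 16 h at 37C, treated with compounds, infected with luciferase-reporter HCMV at MOI 1 PFU/cell; luciferase read at 72 h post infection, normalized to buffer-only and Salinomycin controls.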
HCV inh = inhibitors of hepatitis C virus infection; Huh7.5.1 HCVcc-Cre infection, luciferase reporter, 44 h; Potency, µM (titrated, usually from 41.8 µM), actives largely listed as inhibitors; 3.4% of 340,000 active; AID 651820; active = well fitted inhibition curve with a large enough effect; inconclusive = small, poorly fitted or top-dose-only effect, or another doubt; inactive = no such curve, though single readings can be large or run the other way
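1,000 cells/well; 4 h culture; + compound; + HCVcc-Cre (~0.5 moi); 44 h; luciferase substrate, RT 15 min; read 15 sec.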
LASV entry inh = Lassa virus entry inhibition. Lassa virus pseudotype entry inhibition, cell reporter. Potency, µM (series often up to 37.9 µM), most hits filed as inhibitors. 1.2% of 300,000 active. AID 540256; calls by dose curve; tested in HEK293 cells; note: nearly all actives have a fitted effect of over 50% in size
VACV mCherry inh = inhibitors of vaccinia virus infection (mCherry reporter signal); Vaccinia virus mCherry reporter infection, fluorescence; 0.63% of 310,000 active; AID 720579; Potency, µM (doses to about 36.5 µM), actives largely listed as inhibitors; calls by dose curve; tested in A549 cells; note: nearly all actives have a fitted effect of over 35% in size
MARV entry inh = blocks Marburg virus binding to or entry into cells | 1.8% of 300,000 active | Marburg virus pseudotyped entry inhibition, cell reporter | Potency, µM (series often up to 37.8 µM), usual class: inhibitors | AID 540276; calls by dose curve; tested in HEK293 cells
Hits are given with their value; . = inactive; ? = inconclusive; / = no result given; ! = a repeat was not active; [ ] = dose if it differs, or a comment.

SMILES	VACV Venus inh	HCMV antiviral	HCV inh	LASV entry inh	VACV mCherry inh	MARV entry inh
O=C(CN1c2ccccc2S(=O)(=O)c2ccccc21)Nc1ccccc1Cl	.	.	/	?	.	/
CCn1nc(C)c2c(-c3ccccc3)cc(=O)n(C(C)C(=O)Nc3ccc(OC)c(OC)c3)c21 (stereo not given)	.	.	/	.	.	/
Cc1cc(C)c(Cn2cnc(-c3ccc([N+](=O)[O-])cc3)c2)c(C)c1	.	?	11µM	.	.	?
Cc1c(N=Nc2c(-c3ccc([N+](=O)[O-])cc3)[nH]n(C(N)=S)c2=O)cccc1[N+](=O)[O-]	.	-96	8.9µM	?	?	2.8µM
C=C1[C@@H](O)[C@H](Cc2ccccc2)N(Cc2ccccc2Br)S1(=O)=O	10µM	.	.[8.37 µM]	/	10µM	/
CCN1C(=NCCCOC(C)C)N[C@H](c2ccccc2)[C@H](C(=O)OC)[C@H]1C	/	/	/	?	/	.
O=C(Nc1cccnc1)c1cc2c(s1)-c1ccccc1OC2	/	-62	?	/	/	/
Cc1ccc(-c2csc(NC(=O)/C=C/c3cccs3)n2)cc1C	.	.	11µM	.	?	?
CCCCn1cnc2c(SCc3ccc([N+](=O)[O-])cc3)nc(N)nc21	?	.	?	.	4µM	.
COc1ccc(OCC(=O)NNC(=O)C(=O)Nc2ccccc2)cc1	/	.	.	/	/	/
O=C1CCC2CCCCC2O1 (stereo not given)	/	/	/	/	/	.
COc1cc(OC)c(NC(=O)Nc2c(C)n(C)n(-c3ccccc3)c2=O)cc1Cl	.	.	/	.	.	.
C/C(CCN1CCCc2nc(C)c(C)cc21)=N\O[C@H](C)CN1CCCc2nc(C)c(C)cc21	/	/	/	/	/	.
N#Cc1c(NC(=O)CSc2ncc(-c3ccccc3)n2CC2CCCO2)sc2c1CCCC2 (stereo not given)	/	-62	11µM	7.3µM	/	5.2µM
Cc1ccc(-n2ncc3c(SCC(=O)NNC(=O)C(C)C)ncnc32)cc1	.	.	.	.	.	?
Clc1cccc(-c2cc3nc4c(c(N5CCN(c6cnccn6)CC5)n3n2)CCCC4)c1	.	.	.	.	/	.
O=C(COc1ccc(Br)cc1Br)NC1CCCC1	/	-63	?	/	/	/
O=C(Nc1nc(-c2ccc3ccccc3c2)cs1)C1CCN(S(=O)(=O)c2cccs2)CC1	.	-75	?	?	.	.
ClCCn1cnc2c(SCc3ccccc3)ncnc21	.	-64.4	.	?	?	0.891µM
O=C(CCCN1C(=O)/C(=C/c2cccs2)SC1=S)Nc1cccnc1	.	-98	?	?	.	?
Cc1cccn2cc(-c3ccc4c(c3)NC(=O)CO4)nc12	.	.	.	?	.	.
Cc1cc(C)c(NC(=O)C2CCN(c3nn4c(=O)cc(C)nc4s3)CC2)c(C)c1	.	.	/	.	.	.
COc1ccccc1Sc1nc(-c2ccccn2)ncc1OC	.	?	?	?	5µM	?
CC1(C)N=C(c2ccc(F)cc2)C(=O)N1CC(=O)Nc1ccccc1Cl	.	.	/	.	.	.
Oc1ccc(C[C@@H]2CNCCN2CC2(c3ccccc3)CC2)cc1	.	.	?	/	.	/
SMILES	VACV Venus inh	HCMV antiviral	HCV inh	LASV entry inh	VACV mCherry inh	MARV entry inh
O=C(Nc1ccccc1F)c1ccc(COc2ccc(Cl)cc2Cl)o1	.	.	?	?	.	.
CCOC(=O)c1ccc(NC(=O)Cn2nc(SC)c(S(=O)(=O)c3ccc(Cl)cc3)c2N)cc1	?	-104	/	?	?	?
Cc1oc(-c2ccccc2F)nc1CS(=O)(=O)CC(=O)N1CCN(c2ccc(Cl)cc2)CC1	?	-82.8	/	?	?	.
CCOc1ccc(C2c3[nH]c4ccccc4c3CCN2C(=O)CSc2ccccc2)cc1 (stereo not given)	.	.	/	6.3µM	.	/
CCOc1ccc(NC(=O)CCc2nc3cccnc3n2Cc2ccc(OC)cc2)cc1	.	.	/	.	.	.
CCN1CCN(Cc2ccc(NC(=O)c3cc(NC(=O)c4cncc(-c5cccs5)c4)cc(OC)c3)cc2C(F)(F)F)CC1	?	-102	?	/	?	/
CCN(Cc1ccccc1)S(=O)(=O)c1cc(C(=O)Nc2cc(Cl)cc(Cl)c2)ccc1F	?	-96.7	/	?	.	/
Nc1sc(Cc2ccccc2)cc1C(=O)NC1CCCCC1	.	.	/	/	?	/
CCOC(=O)Cn1c(S(=O)(=O)Cc2cccc(F)c2)nc(-c2ccccc2)c1-c1ccccc1	/	?	?	7.3µM	/	2.6µM
CCOc1ccc(-c2cc(C(=O)NCCCn3ccnc3)c3ccccc3n2)cc1	/	.	.	/	/	/
Cc1cccc(NC(=O)/C(C#N)=C/c2cn(CC(=O)NCc3ccco3)c3ccccc23)c1C	.	-82	.	.	.	.
Cc1ccc(S(=O)(=O)N2CCN(C(=O)Cc3ccccc3)CC2)cc1C	/	.	.	/	/	/
CN(C(=O)c1cccc(NC(=O)Cc2cccc(NC(=O)C3CCCN(C(=O)CCc4ccccc4)C3)c2)c1)C1CCC1 (stereo not given)	?	.	3.5µM	/	?	/
COCCn1c(C)cc(C(=O)COC(=O)c2n[nH]c3ccccc23)c1C	/	.	?	?	/	?
c1ccc(-c2nc(-c3ccccn3)no2)cc1	.	.	.	?	.	?
CCOc1ccc(N(C)S(=O)(=O)c2ccc(C)c(C(=O)NCc3cccs3)c2)cc1	/	.	14.1µM	/	/	/
O=C(Nc1nnc(-c2cccs2)o1)c1ccc(S(=O)(=O)N2CCOCC2)cc1	?	-84	.	.	?	?
O=C(N/N=C\c1cccc(Cl)c1)c1n[nH]c2c1CCCC2	?	.	.	?	.	?
CCOC(=O)[C@]12Cc3cc(OC)ccc3[C@H]1N(C(C)C)C(=O)c1cc(OC)ccc12	?	-100	/	/	?	/
COc1ccc(/C=C/C(=O)c2cc(Br)ccc2OC(=O)c2ccco2)cc1OC	.	.	.	?	.	5.8µM!
Cc1cc(C)cc(NC(=O)Cn2cc(C(=O)C3CCCCC3)c3ccccc32)c1	?	.	/	.	?	.
O=C(O)c1ccc(CNCc2ccc(Cl)cc2)s1	.	.	/	.	.	.
COCCNC(=S)N1CCN(c2nc(-c3ccc(F)cc3)cs2)CC1	/	.	?	/	/	/
CC[N+]1=C(C)C(C)(C)c2cc(C)ccc21	.	-94	13µM	/	.	/
C/C(CC(=O)NC(C)(C)C)=N\NC(N)=S	?	.	.	.	10µM	?
O=C(Nc1ccccc1)c1nc[nH]c1C(=O)NCc1ccccc1	?	.	.	/	.	/
Cc1ccc(S(=O)(=O)N2CCN(C(=O)CCN3C(=O)c4ccccc4C3=O)CC2)cc1C	.	-62	.	.	.	?
